Source: PubChem BioAssay (EPA / NIEHS)
Where “and” joins values, the source holds several entries; their conditions need not be identical. Identical values can stand only once. Records with an inconclusive call do not appear. Calls of active or inactive are those of the source. Rule for the calls: active = hit-call score of the fitted dose curve at least 0.9, where 1 is the maximum; inconclusive = response in the unintended direction; inactive = score below 0.9.

Legend:
[1] = molecular target: Cellular tumor antigen p53 (Homo sapiens) (UniProt P04637); test: TOX21_p53_BLA_p3_ratio: Tox21 HCT-116 p53 Agonism Beta-lactamase Assay, Ratio, Phase 3 (AID 2283596)
Cellular tumor antigen p53 (Homo sapiens), sequence (P04637 whole entry, looked up): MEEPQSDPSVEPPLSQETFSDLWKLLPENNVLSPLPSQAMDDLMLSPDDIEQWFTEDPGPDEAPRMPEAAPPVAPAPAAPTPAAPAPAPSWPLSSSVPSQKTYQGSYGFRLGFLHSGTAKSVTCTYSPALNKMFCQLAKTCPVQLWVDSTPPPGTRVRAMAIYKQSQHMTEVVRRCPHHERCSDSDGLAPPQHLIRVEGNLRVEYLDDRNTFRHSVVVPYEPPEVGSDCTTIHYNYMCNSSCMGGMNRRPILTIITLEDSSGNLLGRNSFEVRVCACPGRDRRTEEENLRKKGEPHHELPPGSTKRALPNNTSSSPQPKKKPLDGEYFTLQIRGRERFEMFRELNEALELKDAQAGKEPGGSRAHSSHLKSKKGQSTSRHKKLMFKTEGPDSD
Method in brief: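 HCT116 p53-bla cells (4000/well) given compound in DMSO (217-fold dilution) after 5 h, incubated 16 h at 37C. CCF4-AM substrate 2 h at room temperature; 460/530 nm emission ratio, gain fitted against DMSO.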

[2] = TOX21_p53_BLA_p4_viability: Viability Assessment in the Tox21 HCT-116 p53 Agonism Beta-lactamase Assay, Phase 4 (AID 2283597);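 note: hits lower the luminescence signal meaning cytotoxicity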
Method in brief: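 Following a 16 h exposure at 37C, the treated HCT116 wells were first read for the FRET ratio. They were then lysed with CellTiter-Glo, and ATP luminescence was recorded after 30 min at room temperature.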

[3] = molecular target: Cellular tumor antigen p53 (Homo sapiens) (UniProt P04637); test: TOX21_p53_BLA_p5_ratio: Tox21 HCT-116 p53 Agonism Beta-lactamase Assay, Ratio, Phase 5 (AID 2283599)
Method in brief: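 HCT-116 cells carrying a p53-inducible beta-lactamase reporter were seeded at 4000 cells/well and dosed after 5 h with compound in DMSO (217-fold dilution). After 16 h at 37C, CCF4-AM substrate was added for 2 h, and the 460/530 nm emission ratio was scored as gain-of-signal versus DMSO.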

[4] = TOX21_p53_BLA_p5_viability: Viability Assessment in the Tox21 HCT-116 p53 Agonism Beta-lactamase Assay, Phase 5 (AID 2283600)
Method in brief: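 After the 460/530 nm beta-lactamase measurement, the wells received an ATP-detection luciferase reagent; signal was read 30 min later at RT. Compound treatment lasted 16 h on cells pre-incubated 5 h post-seeding.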

[5] = molecular target: Cellular tumor antigen p53 (Homo sapiens) (UniProt P04637); test: TOX21_p53_BLA_p4_ratio: Tox21 HCT-116 p53 Agonism Beta-lactamase Assay, Ratio, Phase 4 (AID 2283601)
Method in brief: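 HCT116 cells carrying an inducible beta-lactamase reporter were plated at 4000 cells/well, rested 5 h, then exposed to compounds in DMSO (217-fold dilution) for 16 h at 37C. CCF4-AM substrate was loaded 2 h at room temperature; 460/530 nm emission ratio scored gain-of-signal versus DMSO.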

[6] = Tanguay_ZF_120hpf_MORT_legacy: (Legacy) Oregon State University Tanguay Lab 120 Hour Post-fertilization zebrafish Assay for Mortality (AID 2283633);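 for AC50: fitted as increase in binary mortality versus DMSO negative control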
Method in brief: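 Static waterborne exposure from 6 to 120 hpf at 28C of single dechorionated wild-type (5D) embryos per well, 0.64% DMSO final. Death recorded present/absent by brightfield at 24 and 120 hpf.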

[7] = Tanguay_ZF_120hpf_YSE_legacy: (Legacy) Oregon State University Tanguay Lab 120 Hour Post-fertilization zebrafish Assay for Yolk Sac Edema (AID 2283634);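 for AC50: actives raise the incidence of yolk sac edema above the DMSO baseline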
Method in brief: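 Presence or absence of yolk sac edema was recorded at 120 hpf in surviving larvae. These were wild-type Tropical 5D embryos, chorion removed at 4 hpf, held in static exposure at 28C from 6 hpf with 0.64% DMSO vehicle.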

[8] = Tanguay_ZF_120hpf_AXIS_legacy: (Legacy) Oregon State University Tanguay Lab 120 Hour Post-fertilization zebrafish Assay for Body Axis Malformation (AID 2283635);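 for AC50: potency for an increased fraction of larvae scored with body axis malformation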
Method in brief: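 Binary scoring of axis defects at 120 hpf under brightfield, fitted positive versus DMSO. Tropical 5D embryos, chorion removed by pronase at 4 hpf, were singly exposed in sealed, dark plates at 28C from 6 hpf; DMSO 0.64% final.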

[9] = Tanguay_ZF_120hpf_EYE_legacy: (Legacy) Oregon State University Tanguay Lab 120 Hour Post-fertilization zebrafish Assay for Eye Malformation (AID 2283636);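 note: binary presence or absence of eye malformation scored by brightfield in 120 hpf larvae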
Method in brief: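 Dechorionated wild-type Tropical 5D zebrafish embryos were exposed statically from 6 hpf, one per well, to 120 hpf at 28C in sealed, foil-covered plates with 0.64% DMSO. Eye malformation was scored present/absent by brightfield microscopy against DMSO controls.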

[10] = Tanguay_ZF_120hpf_SNOU_legacy: (Legacy) Oregon State University Tanguay Lab 120 Hour Post-fertilization zebrafish Assay for Snout Malformation (AID 2283637)
Method in brief: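 Tropical 5D wild-type zebrafish embryos, dechorionated with pronase at 4 hpf, were exposed singly from 6 hpf to 120 hpf statically at 28C in 0.64% DMSO. Snout malformation was scored present/absent by brightfield microscopy, fitted against DMSO.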

[11] = Tanguay_ZF_120hpf_JAW_legacy: (Legacy) Oregon State University Tanguay Lab 120 Hour Post-fertilization zebrafish Assay for Jaw Malformation (AID 2283638);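 for AC50: active means more embryos with jaw malformation than DMSO controls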
Method in brief: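 Binary jaw-malformation call at 120 hpf by brightfield microscopy. Embryos (Tropical 5D strain, chorion removed at 4 hpf) were dosed statically at 6 hpf, one per well, at 28C with 0.64% DMSO. Embryos that died were not scored.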

[12] = Tanguay_ZF_120hpf_OTIC_legacy: (Legacy) Oregon State University Tanguay Lab 120 Hour Post-fertilization zebrafish Assay for Otic Vesicle Malformation (AID 2283639)
Method in brief: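 Tropical 5D wild-type zebrafish embryos statically exposed in 0.64% DMSO at 28C until 120 hpf; 5uM trimethyltin chloride as positive control. Otic vesicle malformation scored present/absent by brightfield; dead embryos not scored; gain fitted versus DMSO.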

[13] = Tanguay_ZF_120hpf_PE_legacy: (Legacy) Oregon State University Tanguay Lab 120 Hour Post-fertilization zebrafish Assay for Pericardial Edema (AID 2283640);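 for AC50: potency for increased incidence of pericardial edema versus DMSO baseline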
Method in brief: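 Scoring was binary, by brightfield microscopy at 120 hpf, and skipped where mortality occurred. Wild-type embryos were kept under sealed, foil-covered static exposure at 28C in 0.64% (vol/vol) DMSO.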

[14] = Tanguay_ZF_120hpf_SOMI_legacy: (Legacy) Oregon State University Tanguay Lab 120 Hour Post-fertilization zebrafish Assay for Somite Malformation (AID 2283647)
Method in brief: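 Binary somite-defect scoring at 120 hpf, omitted for embryos that died, in wild-type (Tropical 5D) zebrafish with chorion removed by pronase at 4 hpf; static exposure began 6 hpf, single embryos per well, 28C, 0.64% DMSO; fitted positive versus DMSO.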

[15] = Tanguay_ZF_120hpf_PFIN_legacy: (Legacy) Oregon State University Tanguay Lab 120 Hour Post-fertilization zebrafish Assay for Pectoral Fin Malformation (AID 2283648);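 note: each larva judged yes or no for fin defect by brightfield with dead larvae skipped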
Method in brief: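 Tropical 5D wild-type embryos, dechorionated with pronase at 4 hpf, were placed singly in wells at 6 hpf and statically exposed until 120 hpf at 28C, sealed and dark, with 0.64% (vol/vol) final DMSO; pectoral fin malformation scored present/absent.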

[16] = Tanguay_ZF_120hpf_CFIN_legacy: (Legacy) Oregon State University Tanguay Lab 120 Hour Post-fertilization zebrafish Assay for Caudal Fin Malformation (AID 2283649)
Method in brief: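 Binary brightfield scoring of caudal fin defects at 120 hpf after static, light-shielded exposure at 28C from 6 hpf. Tropical 5D embryos, chorion removed with pronase at 4 hpf, final DMSO 0.64%.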

[17] = Tanguay_ZF_120hpf_PIG_legacy: (Legacy) Oregon State University Tanguay Lab 120 Hour Post-fertilization zebrafish Assay for Pigmentation Malformation (AID 2283650)
Method in brief: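 Tropical 5D wild-type zebrafish embryos, dechorionated with pronase at 4 hpf, were exposed singly from 6 hpf to 120 hpf statically at 28C in sealed, dark plates with 0.64% DMSO; pigmentation scored present/absent by brightfield microscopy, fitted against DMSO.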

[18] = Tanguay_ZF_120hpf_CIRC_legacy: (Legacy) Oregon State University Tanguay Lab 120 Hour Post-fertilization zebrafish Assay for Circulatory Malformation (AID 2283651)
Method in brief: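 Dechorionated wild-type 5D zebrafish embryos, one per well, statically exposed from 6 to 120 hpf at 28C with 0.64% DMSO; circulatory malformation scored present/absent by brightfield microscopy at 120 hpf, dead embryos excluded.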

Measured: AC50

C=CC#N
inactive: [1] | [2] | [3] | [4] | [5]

CCOC(=O)/C=C(C)/C=C/C[C@@H](C)CCCC(C)C
inactive: [1] | [2] | [3] | [4] | [5]

O=C1C2(Cl)C3(Cl)C4(Cl)C(Cl)(Cl)C5(Cl)C3(Cl)C1(Cl)C5(Cl)C24Cl (configuration not stated)
inactive: [6] | [12] | [14] | [15] | [16] | [17] | [18]
active: [1] 72.4 µM and 85.4 µM | [2] 68.4 µM and 66.4 µM | [3] 83.8 µM and 85 µM | [4] 82 µM and 83.7 µM | [5] 83.2 µM and 60.3 µM | [7] 72.1 µM | [8] 6.6 µM | [9] 79.7 µM | [10] 9.66 µM | [11] 8.93 µM | [13] 38.8 µM

CC(C)(C)c1cc(O)ccc1O
active: [6] 32 µM
not listed: [17]
inactive: all other assays above

COP(=S)(OC)Oc1ccc(S(=O)(=O)N(C)C)cc1
inactive: [1] | [2] | [3] | [4] | [5]

Clc1nc(Cl)nc(Cl)n1
inactive: [1] | [2] | [3] | [4] | [5]

O=C/C=C/c1ccccc1
inactive: [1] | [2] | [3] | [4] | [5]

CCCCCCCCCl
inactive: [1] | [2] | [3] | [4] | [5]

CC(C#N)CCC#N (configuration not stated)
inactive: [1] | [2] | [3] | [4] | [5]

CC(=O)OC(c1ccccc1)C(Cl)(Cl)Cl (configuration not stated)
inactive: [1] | [2] | [3] | [5]

CCCCP(CCCC)CCCC
inactive: [1] | [2] | [4] | [5]

CC12CC1(C)C(=O)N(c1cc(Cl)cc(Cl)c1)C2=O (configuration not stated)
not listed: [15] | [16]
inactive: all other assays above

ClCc1cccnc1
inactive: [1] | [3] | [4]
